Rab9 promoter act: Rab9 promoter activation | Huh7 Rab9 promoter-luciferase reporter, luminescence, 24 h | Potency, µM (top dose mostly 9.22 µM), inactives show top-dose activation, negative = inhibition, usual class: activators | 2.8% of 320,000 active | AID 485297; note: % of control where 0% means no effect; nearly all actives have a fitted effect of over 60% in size
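Steps: seed 1500 Huh7 Rab9-luc cells per well, rest 2 h at 37 °C; add compound in DMSO; incubate 24 h; add luciferase reagent, 10 min ambient; read luminescence.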
FLuc counter: firefly luciferase modulation, counter-screen for miR-21 project. P08659. 6.9% of 360,000 active. purified FLuc, Km substrates, luminescence inhibition. Potency, µM (doses to about 57.5 µM), without a hit: at the highest dose activity change, negative = inhibition, actives largely listed as inhibitors;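 note: plate controls were vehicle for no effect and reference inhibitor for full effect; nearly all actives have a fitted effect of over 55% in size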
Target sequence (P08659 whole entry, looked up): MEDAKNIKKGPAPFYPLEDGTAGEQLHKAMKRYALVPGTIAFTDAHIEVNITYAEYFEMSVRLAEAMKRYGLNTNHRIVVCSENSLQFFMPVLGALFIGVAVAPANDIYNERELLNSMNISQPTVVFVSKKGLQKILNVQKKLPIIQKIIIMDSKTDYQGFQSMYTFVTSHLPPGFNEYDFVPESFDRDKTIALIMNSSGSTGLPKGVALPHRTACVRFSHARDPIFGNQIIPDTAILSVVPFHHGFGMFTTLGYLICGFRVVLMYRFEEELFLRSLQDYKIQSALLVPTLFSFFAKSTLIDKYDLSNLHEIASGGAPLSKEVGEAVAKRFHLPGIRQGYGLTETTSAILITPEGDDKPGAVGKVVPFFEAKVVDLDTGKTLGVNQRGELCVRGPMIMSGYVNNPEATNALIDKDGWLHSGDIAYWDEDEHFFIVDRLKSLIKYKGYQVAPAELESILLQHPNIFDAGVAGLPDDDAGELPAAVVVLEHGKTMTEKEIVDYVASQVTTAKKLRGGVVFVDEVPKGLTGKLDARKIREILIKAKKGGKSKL
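Purified P. pyralis luciferase (10nM final) with 10uM D-luciferin and 10uM ATP (Km levels) in 50mM Tris acetate pH 7.5, 10mM Mg acetate, 0.01% Tween-20, 0.05% BSA; qHTS 6-point titration, ~60 µM downward; luminescence read.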
ELG1 genotox: inducers of genotoxicity in HEK293T ELG1-luciferase cells. AID 504466. 1.3% of 330,000 active. HEK293T ELG1-luciferase reporter, luminescence, 16 h. Potency, µM (highest dose often 46 µM), without a hit: at the top dose activity change, positive = activation, hits mostly activators; note: % of control where 0% means no effect; nearly all actives have a fitted effect of over 60% in size
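Quantitative HTS format in 1536-well plates. HEK293T ELG1-luciferase reporter cells receive test compound and are incubated 16 hr at 37 °C, 5% CO2; ONE-Glo added, 30 min room temperature, then luminescence read.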
SMN2 splice up: enhancers of SMN2 splice variant expression; HEK293 SMN2-luciferase splicing reporter, luminescence, 30-36 h; Potency, µM (top dose mostly 46.1 µM), without a hit: at the highest dose activity change, positive = activation, actives largely listed as activators; 2.8% of 210,000 active; AID 1458; note: % of control where 0% means no effect; nearly all actives have a fitted effect of over 55% in size
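HEK293 cells carry an SMN2 […]–luciferase reporter in which exon 7 inclusion puts luciferase in frame. Cells were plated 10-12 h before compound addition, then incubated 30-36 h at 37C. ONE-Glo luminescence was read; sodium butyrate at 4.5 mM final served as control.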
NPC1 prom act: activators of NPC1 promoter; Huh7 NPC1 promoter luciferase reporter, 24 h; Potency, µM (series often up to 9.22 µM), inactives show at the top dose activation, hits mostly activators; 2.4% of 320,000 active; note: % of control where 0% means no effect; nearly all actives have a fitted effect of over 60% in size
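Luciferase expression driven by the NPC1 promoter was measured in stably transfected Huh7 cells after a 24 h compound incubation, using a luciferase reagent and a luminescence read.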
KinaseGlo FLuc: counter-screen: inhibitors of Kinase-Glo firefly luciferase; Kinase-Glo luciferase, ATP luminescence, 8 min; Potency, µM (titrated, usually from 38.3 µM), for the others: at the top dose activity change, negative = inhibition, usual class: inhibitors; 0.28% of 200,000 active; AID 1379; note: % is set by controls: 0 for no effect and ±100 for the full control effect; nearly all actives have a fitted effect of over 60% in size
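Kinase-Glo luciferase light output from ATP and luciferin was measured with 10 uM ATP, within the enzyme's linear range. Buffer: 50 mM imidazole pH 7.2, 50 mM KCl, 7 mM MgCl2, 0.01% Tween 20, 0.05% BSA; luminescence read after 8 min at ambient temperature.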
An asterisk follows results filed as active; ? = inconclusive; / = no result given; [ ] = dose if it differs, or a comment. Compounds with a hit are over-represented: about 7.4% of the library has one in this group of screens. Calls come from the whole dose curve; as a rule, active = well fitted curve in the direction sought with a large enough effect; inconclusive = small, poorly fitted or top-dose-only effect, or another doubt; inactive = no such curve, though single readings can be large; an effect the other way counts as inactive or inconclusive. Potency is the fitted concentration of half-maximal effect.

SMILES	Rab9 promoter act	FLuc counter	ELG1 genotox	SMN2 splice up	NPC1 prom act	KinaseGlo FLuc
COc1ccc(NC(=O)Nc2ccccc2C(N)=O)cc1OC	/	19µM*	/	-8%	/	?
COc1ccc(NC(=O)CC2C(=O)N(c3ccc(C)cc3)C(=O)N2Cc2ccc(C)cc2)cc1 (stereo unspecified)	/	5%	/	11%	/	/
COC(=O)C[C@H]1c2ccccc2C2=C(C[C@@H](C)[C@H]3C(=O)N(c4ccccc4)C(=O)[C@@H]23)N1C(=O)OC	/	/	/	-5%[9.22 µM]	/	-11%[7.66 µM]
Cc1nc(C#N)c(N/N=C/c2cccc(Cl)c2)o1	?	4.8µM*	?	11µM*	?	-7%
COc1ccc(C(=O)N2c3ccc(C)cc3C(C)(c3ccccc3)CC2(C)C)cc1 (stereo unspecified)	/	0%	/	-24%	/	/
Cc1ccc(C(=O)Nc2ccc(N3CCN(C)CC3)cc2)c(Cl)c1	3.5µM*	24µM*	?	/	3.5µM*	/
CCOC(=O)c1cnc2ccc(C)cc2c1Sc1ccc(F)cc1	19%	24µM*	-2%	-7%	10%	-2%
COC1=C/C(=C/c2c(N)n3c(nc2=O)sc2cc(S(C)(=O)=O)ccc23)C=CC1=O	27%	9.5µM*	4%	/	-1%	/
O=C(CSc1nnc(SCc2cccc3ccccc23)s1)N/N=C/c1c[nH]c2ccccc12	-1%	?	-6%	-26%	0%	2%
O=C1c2ccccc2CCC1C(O)c1ccccn1 (stereo unspecified)	10%	15µM*	-2%	/	6%	/
Cc1cccc(/C(N)=N/OC(=O)c2ccncc2)c1	4µM*	8.5µM*	?	/	1.1µM*	/
CC1CCC/C(=N\NC(=O)Nc2ccccc2)C1 (stereo unspecified)	1%	15µM*	6%	/	-1%	/
FC(F)Sc1ccc(Nc2ncnc3nc[nH]c23)cc1	?	?	18%	11µM*	?	0%
CNC(=S)Nc1ccc(C)cc1	-3%	2%	5%	-3%	-4%	-3%
COc1ccc2oc(C(=O)NCCc3ccccc3)c(C)c2c1	?	?	?	/	0.45µM*	/
O=C(N/N=C/c1ccc2c(c1)OCO2)c1cc(-c2ccco2)nc2ccccc12	-6%	0.85µM*	6%	/	-18%	/
COc1cc(NC(=O)CN(C)S(=O)(=O)c2ccc3[nH]c4c(c3c2)CCCC4)cc(OC)c1OC	/	-12%	/	/	/	/
CCOCCc1nn2c(=O)cc(COC(=O)c3cccc(C)c3)nc2s1	/	2%	/	/	/	/
Cc1ccc2nc(SC(C)C(=O)N3CCCC3)[nH]c2c1 (stereo unspecified)	?	?	?	11µM*	15%	0%
CN(C)/C=C/C(=O)c1ccc(Cl)cc1	13%	?	6%	-14%	19%	-6%
COc1ccc(-c2onc(C)c2C)cc1S(=O)(=O)N1CCN(c2ccc(Cl)cc2)CC1	/	-1%	/	/	/	/
O=C(Nc1ccc(C2SCCS2)cc1)c1ccccc1	1.4µM*	0.85µM*	?	/	1.1µM*	/
COc1c(Cl)cc(Cl)cc1/C=C(\C#N)c1nc2ccccc2[nH]1	/	2%	/	/	/	/
CCCCNC(=O)COC(=O)c1c2c(nc3ccccc13)/C(=C/c1cccs1)CC2	-30%	7.6µM*	-12%	11µM*	-32%	-13%
CCOC(=O)c1cccc(NC(=O)N2CC(CC)Oc3ccccc32)c1 (stereo unspecified)	/	1%	/	/	/	/
SMILES	Rab9 promoter act	FLuc counter	ELG1 genotox	SMN2 splice up	NPC1 prom act	KinaseGlo FLuc
C/C(=N/NC(=O)c1ccc(Br)s1)c1cccnc1	?	15µM*	11%	/	28%	/
Cc1ccc(F)cc1NC(=O)Cn1c(=O)nc(-c2ccccc2F)c2cc(Cl)ccc21	/	0%	/	/	/	/
CCN1CCc2nc(NC(=O)c3ccc4c(c3)OCCO4)sc2C1	?	11µM*	?	?	?	-4%
CC(C)(C)OC(=O)N1CCC(c2c(C(=O)NCCCN3CCc4ccccc4C3)cnn2-c2ccccc2)CC1	/	0%	/	/	/	/
Cc1ccc(C(=O)Oc2ccc3ccc(=O)oc3c2)cc1	0%	2.4µM*	2%	/	-4%	/
CN1C(=O)/C(=C2\SC(N)=NC2=O)c2ccccc21	-3%	2%	7%	-24%	-4%	-1%
COc1cc(C=O)ccc1OCCOc1ccccc1[N+](=O)[O-]	-4%	21µM*	11%	17%	-1%	0%
CCN(CC)C(=O)c1cc2sc3ccccc3c2s1	3.2µM*	9.5µM*	?	25%	2.8µM*	-1%
COc1ccc(C(=O)NC23CC4CC(CC(C4)C2)C3)cc1	18%	7.6µM*	4%	/	2%	/
Cc1ccc(C(=O)/C=C/c2cn(CC(O)CN3CCOCC3)c3ccccc23)cc1 (stereo unspecified)	15%	?	-1%	-25%	7%	-1%
Cc1cc(O)c(C(=O)/C=C/c2ccccc2Br)c(=O)o1	-18%	?	12%	/	4%	/
COc1cccc(C(=O)Oc2ccc3ccc(=O)oc3c2)c1	1%	5.4µM*	3%	/	-6%	/
CN(CC1CCCCO1)C(=O)c1cc(COc2ccc(F)cc2Cl)on1 (stereo unspecified)	2.8µM*	?	-2%	/	?	/
CCN(C(=O)Cn1nc(Cc2cccnc2)c2ccccc2c1=O)c1cc(C)ccc1C	/	-1%	/	-38%	/	/
c1ccc(-c2nc(NCCCn3ccnc3)c3ccccc3n2)cc1	0%	-2%	-10%	9%	-5%	0%
CSc1ccccc1C(=O)Nc1ccc2c(c1)OCO2	7%	?	7%	?	0%	-9%
C/C(=N/NC(=O)c1cnccn1)c1cccs1	?	15µM*	?	8.9µM*	2µM*	?
O=C(CCCc1ccccc1)NC12CC3CC(CC(C3)C1)C2	2.2µM*	9.5µM*	?	/	3.2µM*	/
C/C(=N\Nc1ccccn1)c1ccc(OC(F)F)cc1	26%	15µM*	?	21%	10%	0%
CC(=O)Cc1nsc(Nc2ccc3c(c2)OCCO3)n1	4µM*	24µM*	?	13µM*	3.5µM*	-20%
CCOC(=O)c1c(C)[nH]c(CCC(=O)NCc2ccc(CC)cc2)c1C	/	3%	/	/	/	/
CCc1ccc(-c2nn(CC(=O)NCc3ccccc3)c3c2cnc2ccc(C)cc23)cc1	/	-1%	/	/	/	/
COc1ccc2oc(=O)c(C(=O)Nc3cccc(C)c3)cc2c1	1.6µM*	3µM*	8.2µM*	/	4µM*	-1%
C/C(=N/NC(=O)c1cc2ccccc2cc1O)c1ccco1	1.6µM*	5.4µM*	?	/	2.8µM*	/
